Results published in PubChem BioAssay.
Several values for one entry are separate records, joined by “and”; a condition that tells them apart may be missing. Equal values may be shown once. Activity calls are given as the source filed them. Rule as the data show it, unless noted: active = parasite load remaining mostly below about 12% (no sharp cut-off); inactive = mostly above about 10%.

Experiments:
[1] = P. berghei load reduction in hepatocytes – cell-based, HepG2, luciferase luminescence, HepG2 viability, primary screen (AID 624349);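 also: 100% = mean of DMSO negative control wells on the same plate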; conditions: P. berghei liver stage in HepG2, luciferase luminescence, concentration not given here; parasite load remaining: stronger effect = lower value; viability: measured here: HepG2 viability without parasites
[2] = viability loss with induced miR-34 in A549 – imaging, A549 dox-inducible miR-34, nuclei and caspase counts, primary screen (AID 1347080;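 active = compounds whose cell count with miR-34 switched on is under 0.7 times the count with it off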); conditions: A549 miR-34 inducible, Hoechst nuclei count, 48 h
[3] = MELAS cybrid and Rieske KO viability enhancers – cell-based, MELAS cybrids, Rieske KO mouse fibroblasts, CellTiter-Glo, primary screen (AID 1508586;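 active = mean z-score across replicates of 1.96 or higher in either the MELAS or the Rieske mutant cell line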;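 also: z relative to plate mean and SD of compound and empty wells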); conditions: low glucose
[4] = galactose survival enhancers in mitochondrial complex I cybrids – cell-based, galactose medium, ATP luminescence, primary screen (AID 1645843;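 active = z-score of at least 1.8 in each of two replicates, scored against plate mean and spread of sample wells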;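 also: positive z means more ATP and so rescue of galactose-driven cybrid death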); conditions: complex I mutant cybrid cells, 72 h, stronger effect = higher value
[5] = compounds altering viability of human ES cells (AID 493140; call rule not given here;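 also: cells exposed to compounds for four days before counting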); conditions: human embryonic stem cell survival screen; stronger effect = higher value
[6] = stronger effect = lower value, cell number ratio, induced over uninduced
[7] = measured here: relative caspase fold change +Dox/-Dox
[8] = measured here: total cells with miR-34 induction, stronger effect = lower value
[9] = measured here: total cells without miR-34 induction
[10] = MELAS cybrid survival, CellTiter-Glo 48 h, stronger effect = higher value
[11] = Rieske KO mouse fibroblast survival, CellTiter-Glo 72 h

SMILES | parasite load remaining [1] | viability [1] | fold change [2, 6] | fold change [2, 7] | cell count [2, 8] | cell count [2, 9] | z-score [3, 10] | z-score [3, 11] | z-score [4] | survival [5]
CC[C@H]1OC(=O)[C@H](C)[C@@H](O[C@H]2C[C@@](C)(OC)[C@@H](O)[C@H](C)O2)[C@H](C)[C@@H](O[C@@H]2O[C@H](C)C[C@H](N(C)C)[C@H]2O)[C@](C)(O)C[C@@H](C)/C(=N/OCOCCOC)[C@H](C)[C@@H](O)[C@]1(C)O | 72.6% (inactive) | 69.5% | 0.917 (inactive) | 1.04 | 9160 | 9990 | -0.295 (inactive) | -0.333 | 0.145 (inactive) | –
C[C@H](C(=O)O)c1cccc(C(=O)c2ccccc2)c1 | 42.4% (inactive) | 93% | 0.744 (inactive) | 1.59 | 7940 | 10700 | -0.319 (inactive) | -0.518 | 0.4 (inactive) | 115 (inactive)
CC[C@@H]1OC(=O)C[C@H](O)[C@@H](C)[C@@H](O[C@@H]2O[C@H](C)[C@@H](O[C@H]3C[C@@](C)(O)[C@@H](O)[C@H](C)O3)[C@H](N(C)C)[C@H]2O)[C@@H](C=O)C[C@@H](C)C(=O)/C=C/C(C)=C\[C@@H]1CO[C@H]1O[C@@H](C)[C@H](O)[C@H](OC)[C@@H]1OC | 27.3% (inactive) | 67% | 0.839 (inactive) | 1.48 | 9360 | 11200 | 0.258 (inactive) | -0.691 | 0.54 (inactive) | –
CCCCn1c(=O)c2c(ncn2CC(C)=O)n(CCCC)c1=O | 49% (inactive) | 100% | 0.978 (inactive) | 1.23 | 10200 | 10400 | 0.541 (inactive) | 0.0406 | 0.875 (inactive) | –
C=C1CC[C@H](O)C/C1=C/C=C1\CCC[C@]2(C)[C@@H]([C@H](C)CCCC(C)(C)O)CC[C@@H]12 | 63.8% (inactive) | 110% | 1.02 (inactive) and 0.856 (inactive) | 1.06 and 1.42 | 6030 and 8450 | 5930 and 9870 | 0.872 (inactive) | 0.441 | -1.75 (inactive) | 84.6 (inactive)
CN1[C@@H](C[C@H](O)c2ccccc2)CCC[C@H]1CC(=O)c1ccccc1 | 53.1% (inactive) | 128% | 0.934 (inactive) | 1.15 | 9500 | 10200 | -0.675 (inactive) | -0.32 | 0.205 (inactive) | –
C=C1/C(=C/C=C2/CCC[C@]3(C)[C@@H]([C@H](C)CCCC(C)C)CC[C@@H]23)C[C@@H](O)C[C@@H]1O | 43.3% (inactive) | 115% | 0.847 (inactive) | 0.894 | 8220 | 9710 | 0.628 (inactive) and 0.37 (inactive) | 0.674 and -0.198 | -2.23 (inactive) | –
Nc1nc(=S)c2ncn([C@@H]3O[C@H](CO)[C@@H](O)[C@H]3O)c2[nH]1 | 64.1% (inactive) and 72.9% (inactive) | 36.6% and 69.4% | 1.04 (inactive) | 1.52 | 2980 | 2870 | 3.35 (active) | -0.524 | – | 1.25 (inactive)
